This is part of a sample that, as a whole, favours compounds with a hit. Of some 83,000 tested, about 20% had one in any assay.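 Compound tested at a single concentration for 48 hours in 96-well plates; a percent growth value below 10 was scored as active.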 The source made the active and inactive calls.

The source of these data is PubChem BioAssay (NCI).

The test system of this test is HL-60(TB) leukemia. Description: NCI-60 one-dose screen, 48 h (100 = growth as untreated, 0 = no growth, -100 = all killed). The note with it: 10 µM unless noted.
For the compound `O=C(CCN1CCCC1)c1ccc([N+](=O)[O-])cc1`, the growth is -21.1% (active).

Turning to `CCNC(=O)Oc1ccc(/C(=C(/C)Cc2ccc(OC)cc2)c2ccc(OCCN(CC)CC)cc2)cc1`, the growth was 34.1% (inactive).

In the case of `CCOC(=O)C1=C(C(F)(F)F)NC(=O)NC1CN1C(=O)c2ccccc2C1=O` (stereo not given), the growth was 46.2% (inactive).

Turning to `CN(C)c1ccc(CNCCO)cc1`, the growth is 96.1% (inactive).

Turning to `Cc1cc2nc3c4ccc(Br)cc4n(CCN(C)C)c3nc2cc1C`, the growth was 3.73% (active).

On to `COc1ccc(C(=O)N2c3ccccc3Sc3ccccc32)c(F)c1`, for which the growth is 15.4% (inactive).

Turning to `CCCCCc1cc[n+](CC(=O)c2ccc(Cl)cc2)cc1`, the growth is 94% (inactive).

As for `OC(COc1cccc2ccccc12)CN1CCN(c2ccccc2)CC1` (stereo not given), the growth was 90.9% (inactive).

Take `C#CCn1cc(C=C2C(=O)NC(=O)NC2=O)c2cc(Cl)ccc21`: the growth is 59.9% (inactive).

On to `O=Nc1c2cccnc2n2nnc3ccc(Cl)cc3c12`, for which the growth is -48.7% (active).

For the compound `COc1cc(-c2cc(/C=C/C(=O)c3ccc(F)c(F)c3)[nH]n2)cc(OC)c1OC`, the growth was 82.6% (inactive).

On to `Nc1n[nH]c2ccc([C@@H]3Nc4ccc5[nH]ncc5c4[C@H]4[C@H]5CCC(C5)[C@H]43)cc12`, for which the growth is -41.5% (active).

For the compound `N/C(=N\C(N)=N\c1nc2ccccc2s1)c1ccnc(Br)c1`, the growth is 2.51% (active).

`CC1=C(/C=C/C(C)=C/C=C(C(=O)O)\C(C)=C\C(=O)O)C(C)(C)CCC1`: the growth was 85.3% (inactive).

Consider `COc1ccc(C2=NN(c3ccc(S(N)(=O)=O)cc3)C(c3ccc(Cl)cc3)C2)c(O)c1` (stereo not given), for which the growth is 29.9% (inactive).

On to `CCN(CC)c1ccc(/C=C/C=C2\NC(=O)NC2=O)cc1`, for which the growth was 50.8% (inactive).

Regarding `COc1ccc(OC)c(Nc2nc3nonc3nc2Nc2cc(OC)ccc2OC)c1`, the growth is 103% (inactive).

`COc1ccc(-c2nnc(SCC(=O)Nc3ccc(/C(C)=N\O)cc3)n2-c2ccccc2)cc1OC`: the growth was 77.3% (inactive).

Regarding `CCOc1cc2c(cc1OCC)C(c1cc(C)c(O)c(C)c1)NCC2` (stereo not given), the growth is 81.7% (inactive).

On to `O=C(CSc1nc2ccccc2[nH]1)c1ccc(N2CCOCC2)cc1`, for which the growth was 113% (inactive).

For `O=C1c2ccccc2OC=C(c2ccccc2)N1CCCCNc1ccc(F)cc1`, the growth is 45.3% (inactive).

Consider `N#Cc1c(-c2ccc(Cl)cc2)nc2c(c(-c3ccccc3)nn2-c2ccccc2)c1-c1ccc(O)cc1`, for which the growth was 32.8% (inactive).

`Clc1ccc2c(NCCCN3CCN(c4nc(N5CCOCC5)nc5ccccc45)CC3)ccnc2c1`: the growth was -51.5% (active).

Turning to `c1ccc2cc3c(Nc4ccc(N5CCOCC5)cc4)ccnc3cc2c1`, the growth is 99.1% (inactive).

With `COc1ccc(Cn2nc(-c3cc(OC)c(OC)c(OC)c3)c3c2CCc2cnoc2-3)cc1OC`, the growth was 16.3% (inactive).

Consider `CN1CCC2(CC1)NC(=O)c1c(c3ccc(Cl)c(Cl)c3n1C)C2C#N` (stereo not given), for which the growth was 70.8% (inactive).

Turning to `COc1cc2ccnc(C=O)c2cc1OC`, the growth is -27.4% (active).

For `CNC(=O)c1cc(Oc2cccc3nc(Nc4ccc(Oc5ccccc5)cc4)ccc23)ccn1`, the growth is 87.1% (inactive).

As to `O=c1c2cc(F)ccc2sc2c(NCCCNCCO)nc3ccc(F)cc3c12`, the growth is 54.6% (inactive).

Take `COc1ccc(Cl)cc1C(=O)Nc1nc2ccc(Cl)cc2s1`: the growth was 103% (inactive).

For the compound `COc1ccc(C(=O)/C=C/c2cc(-c3ccc4c(c3)OCO4)n[nH]2)cc1OC`, the growth is 42.9% (inactive).

`O=C(CN1CCN(c2cc3c(cc2F)c(=O)c(C(=O)O)cn3C2CC2)CC1)N/N=C/c1ccncc1`: the growth was 98% (inactive).

Take `CC[C@]1(O)C[C@@H]2CN(CCc3c([nH]c4ccccc34)[C@@](C(=O)OC)(c3cc4c(cc3OC)N(C)[C@H]3[C@@](O)(C(=O)OC)[C@H](OC(=O)CCCBr)[C@]5(CC)C=CCN6CC[C@]43[C@@H]65)C2)C1`: the growth is -21.2% (active).

Consider `O=S(=O)(c1cc(Cl)ccc1O)c1cc(Cl)ccc1O`, for which the growth was 74.2% (inactive).

For `S=c1[nH]ccn1-c1ccccc1Cl`, the growth is 90% (inactive).

As for `O=C1Nc2ccccc2/C1=C/c1cccs1`, the growth is 107% (inactive).

On to `COc1ccc2nc(-c3c(-c4ccccc4)nc4ncccn34)[nH]c2c1`, for which the growth was 98% (inactive).

For `COc1ccc(-c2cnc3ccnn3c2-c2cc(OC)c(OC)c(OC)c2)cc1`, the growth is -22% (active).

`COc1ccc(-c2cc(-c3ccc(Nc4nc(Nc5ccccc5)nc(Nc5ccc(Cl)cc5)n4)cc3)nc(N)n2)cc1`: the growth was 101% (inactive).

In the case of `C=C(C)[C@@H]1CC[C@]2(C(=O)N3CCN(C)CC3)CC[C@]3(C)[C@H](CC[C@@H]4[C@@]5(C)CC[C@H](OC(=O)c6ccccc6C(=O)O)C(C)(C)[C@@H]5CC[C@]43C)[C@@H]12`, the growth was 106% (inactive).
